Screening data as filed in PubChem.
Pf growth 96h: P. falciparum growth inhibition at 96 hours; hit rate 6.9% among 320,000; P. falciparum luciferase reporter growth, 96 h; AID 504834; Potency, µM (series often up to 28.7 µM), without a hit: at the highest dose activity change, negative = inhibition, actives largely listed as inhibitors; further: potency means the concentration at half of the fitted maximal effect
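Readout is luminescence from an integrated firefly luciferase in P. falciparum. Red cells, 2% hematocrit and 0.05% parasitemia final, were cultured with compound through two parasite generations (96 hours) at 37 C, 5% CO2.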
HCMV inh: blocks human cytomegalovirus replication; HFF cells, HCMV-luciferase reporter, 72 h; active compounds read low; activity change, negative = inhibition, % at 57.5 µM; hit rate 4.5% among 410,000; AID 1259415; in the data active means activity change below about -60%; inconclusive means no clear call, values can overlap the other calls; inactive means above about -39%
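Two compound doses tested in HFFs infected with HCMV-luciferase, MOI 1 PFU/cell, 72 h at 37C. Lysate luminescence read with OneGlo; data normalized against buffer-only and 10uM Salinomycin inhibitor controls.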
HCV inh: blocks hepatitis C virus. Huh7.5.1 HCVcc-Cre infection, luciferase reporter, 44 h. AID 651820. hit rate 3.4% among 340,000. Potency, µM (series often up to 41.8 µM), for inactives: top-dose activity change, negative = inhibition, actives largely listed as inhibitors; further: potency means the concentration at half of the fitted maximal effect
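Cells (1,000/well) were plated 4 h before compound, then infected with HCVcc-Cre virus (~0.5 moi). After 44 h further culture, infection was read as luciferase luminescence following a 15 min substrate incubation at room temperature.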
MARV entry inh: Marburg virus entry inhibition | Marburg virus pseudotyped entry inhibition, cell reporter | Potency, µM (titrated, usually from 37.8 µM), for inactives: at the top dose activity change, negative = inhibition, hits mostly inhibitors | hit rate 1.8% among 300,000; calls by dose curve; tested in HEK293 cells; further: potency means the concentration at half of the fitted maximal effect
Pf growth 48h: inhibits P. falciparum growth in the first generation, 48 h | P. falciparum luciferase growth in erythrocytes, 48 h | Potency, µM (doses to about 28.7 µM), inactives show top-dose activity change, negative = inhibition, usual class: inhibitors | hit rate 5.9% among 310,000; further: potency means the concentration at half of the fitted maximal effect
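First compound was added to culture medium, then infected red cells at 0.1% parasitemia and 2% hematocrit (final). After incubation at 37 C under 5% CO2, luciferase detection reagent was dispensed and light output recorded.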
LASV entry inh: Lassa virus entry inhibition | Lassa virus pseudotype entry inhibition, cell reporter | hit rate 1.2% among 300,000 | Potency, µM (doses to about 37.9 µM), for inactives: at the highest dose activity change, negative = inhibition, most hits filed as inhibitors; calls by dose curve; tested in HEK293 cells; further: potency means the concentration at half of the fitted maximal effect; nearly all actives have a fitted effect of over 50% in size
Active calls of the source: *; ? = inconclusive; / = no result given; [ ] = dose if it differs, or a comment. This is a sample that favours compounds with a hit; in the whole collection about 14% have one here. Unless noted, the call rests on the fitted dose curve; in most records, active means well fitted inhibition curve with a large enough effect; inconclusive means small, poorly fitted or top-dose-only effect, or another doubt; inactive means no such curve, though single readings can be large or run the other way. On the % scale 0 is the no-effect control and ±100 the full control effect.

SMILES | Pf growth 96h | HCMV inh | HCV inh | MARV entry inh | Pf growth 48h | LASV entry inh
Cc1cc2oc(C(=O)Nc3nc(-c4ccccc4)ns3)c(C)c2cc1Cl | / | -14 | / | -2%[46.1 µM] | / | 22%[46.1 µM]
CCOc1ccc(NC(=O)C(C)Sc2nnc(C)n2C)cc1 (stereo not drawn) | 13µM* | 11 | 16% | / | 7% | /
Cc1cc(C)c(-c2cc([C@H](C)ON=C[C@@H](C)[C@H](OCc3ccccc3)C(C)C)on2)c(C)c1 | / | / | / | 6%[14.2 µM] | / | /
CCc1ccc(CNC(=O)C2COc3ccccc3C2)cc1 (stereo not drawn) | / | 32 | / | / | / | 9%[46.1 µM]
Cc1ccc(Sc2ncccc2COC(=O)Nc2ccccc2)cc1 | -15% | 14 | ? | -28% | -5% | 16µM*
COc1ccccc1CCNC(=O)/C(=C/c1cccnc1)NC(=O)c1ccccc1 | 10µM* | -14 | -7% | -27% | -11% | -21%
CCOc1ccc(CNC(=O)C2CCN(c3nnc(C)c4c(C)n(-c5ccc(C)cc5)nc34)CC2)cc1 | ? | -74* | 13µM* | / | ? | /
COc1ccc(C2C(C#N)=C(N)OC3=C2C(=O)CC(C)(C)C3)cc1 (stereo not drawn) | 20% | -13 | 12% | / | -8% | /
CC(O)/C=C/c1cccc[n+]1C (stereo not drawn) | ? | -11 | 12% | ? | ? | -9%
O=C(C1=C[C@@H](c2csc3ccccc23)C[C@@H](OCCCCO)O1)N1CCN(Cc2ccc3c(c2)OCO3)CC1 | 12µM* | 2 | ? | / | ? | /
COc1ccc(OCC(=O)NNc2c3ccccc3nc3ccccc23)cc1 | 2.1µM* | -75* | 6.3µM* | ? | 7.4µM* | ?
COc1cccc2cc(C(=O)Nc3ccc(S(=O)(=O)NCC4CCCO4)cc3)c(=O)oc12 (stereo not drawn) | 60% | 1 | 35% | 5%[46.1 µM] | 2.1µM* | -18%
C[C@@H]1[C@@H](c2ccccc2)Oc2c(Cl)cccc2S(=O)(=O)N1Cc1cccc(F)c1 | / | / | / | / | / | -1%[46.1 µM]
O=C(NC1CCCCC1)c1ccc2c(c1)OCO2 | 2% | 96 | -1% | ? | 156% | 4%[46.1 µM]
CN(C)CCN(Cc1ccco1)S(=O)(=O)c1csc(C(N)=O)c1 | 8.3µM* | -21 | 12% | / | 23% | /
COCCNC(=O)CSc1c2c(nc3cc(Cl)ccc13)CCCC2 | / | 5 | / | ? | / | ?
CCC(=O)N/C(=N/c1nc(C)cc(C)n1)Nc1ccc(OC)cc1 | 15µM* | ? | 21% | -7% | -19% | 1%
COc1ccc(-n2c(C)cc(C(=O)C[N+]34CCN(CC3)CC4)c2C)cc1 | 5.9µM* | ? | 2% | ? | -16% | 1%[46.1 µM]
CCN(CC)CCn1c2c(c(SCC(=O)Nc3ccc(C)c(F)c3)nc1=O)CCCC2 | ? | -9 | 1% | -9% | 7.4µM* | -6%
Fc1cccc(-c2c(-c3ccccc3)ncc3cc(F)ccc23)c1 | ? | -9 | ? | / | ? | /
CCCOc1ccc(C(=O)Nc2cc3nn(-c4ccc(CC)cc4)nc3cc2C)cc1 | / | 4 | / | -22%[46.1 µM] | / | 18%[46.1 µM]
O=c1cc(-c2ccccc2)nc(SCCOc2ccccc2Cl)[nH]1 | 7.4µM* | -28 | -13% | -3% | 7% | 7%
CCN(CC)CCn1c2c(c(SCC(=O)Nc3ccc4c(c3)OCCO4)nc1=O)CCC2 | 2.1µM* | -36 | 12% | -17% | ? | 21%
COc1ccc(CCNC(=O)c2cccc(S(=O)(=O)N3CCCCCC3)c2)cc1 | ? | ? | -19% | 3% | -32% | /
Cc1ccc(N2CCN(S(=O)(=O)c3ccc4c(c3)NC(=O)C(C)C(=O)N4)CC2C)cc1 (stereo not drawn) | 1% | -36 | 6% | / | ? | /
SMILES | Pf growth 96h | HCMV inh | HCV inh | MARV entry inh | Pf growth 48h | LASV entry inh
COc1cc(S(=O)(=O)Nc2ccccc2N2CCCCC2)ccc1NC(C)=O | ? | -20 | -5% | / | -25% | /
CCOc1ccc(-c2c(=O)n(OCc3ccc([N+](=O)[O-])cc3)c3ccccc3[n+]2[O-])c(OCC)c1 | / | 0 | -1% | -4%[46.1 µM] | / | -15%
O=C1C=C(Nc2ccccc2)c2ccccc2C1=O | 210% | -64* | 8.9µM* | ? | ? | 7.1µM*
COc1cc([N+](=O)[O-])ccc1Nc1nc(C)cc(C)n1 | 9.3µM* | ? | ? | -17%[46.1 µM] | 15% | /
Cc1ccc(NC(=O)CSc2ncn[nH]2)cc1 | 22% | -28 | 12% | ? | -1% | 3%
CCC(Sc1nc2nccnc2c(=O)n1Cc1ccc(Cl)cc1)C(=O)NC1CCCCC1 (stereo not drawn) | / | -20 | / | / | / | 2%[46.1 µM]
